What all share (experiment): Cytotoxic Profiling of Annotated Libraries Using Quantitative High-Throughput Screening (AID 1296008); further: nearly all actives have a fitted effect of over 60% in size
Settings in all cases: Five cell lines viability, CellTiter-Glo ATP luminescence, 48-72 h; max response: hits give low values

In assay [1] the test system is CRL-7250. A digest of the protocol: (§1)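 Compounds were pin-transferred onto cells and incubated 48 or 72 hr at 37 degree Celsius, 95% humidity. CellTiter-Glo was added, plates sat 10 min at room temperature, then ATP-coupled luminescence was imaged as the viability read-out.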
The subject of assay [2] is HEK293. In a few lines: as §1
Assay [3] relates to HaCat. In a few lines: as §1
The test system of assay [4] is KB-3-1. A digest of the protocol:
as §1

Assay [5] relates to NIH3T3. A digest of the protocol: as §1

Where “and” joins values, the source holds several entries; their conditions need not be identical. Identical values can stand only once. Inconclusive results are not listed. Values without a mark were called inactive. Calls of active or inactive are those of the source. The call rests on the fitted dose curve; in most records, active means well fitted inhibition curve with a large enough effect; inconclusive means small, poorly fitted or top-dose-only effect; inactive means flat fitted curve, though single readings scatter.
On the % scale 0 is the no-effect control and ±100 the full control effect; potency means the concentration at half of the fitted maximal effect.

Take `CCc1cccc(CC)c1NC(=O)N1Cc2[nH]nc(NC(=O)c3ccc(N4CCN(C)CC4)cc3)c2C1`: the Potency in assay [1] was 16.6 µM (active) and 10.3 µM (active); in assay [2] it was 8.2 µM (active); in assay [3], 26.4 µM (active) and 18.4 µM (active); in assay [4] it was 7.43 µM (active) and 4.61 µM (active); in assay [5] it was 13.2 µM (active).
For the compound `CC1(COc2ccc3c(c2)ncn3-c2ccc3cccc(N4CCC(N)CC4)c3n2)COC1`, the Potency in assay [1] is 11.6 µM (active); in assay [2], 7.43 µM (active) and 8.2 µM (active); in assay [3] it was 20.6 µM (active); in assay [4] it was 5.9 µM (active); in assay [5], 2.96 µM (active).
For the compound `CC(C)[C@H](O)C(=O)N[C@@H](C)C(=O)N[C@@H]1C(=O)N(C)CCc2ccccc21`, the max response is -12.5% in assay [1]; -11.6% in assay [2]; 1.12% in assay [3]; -11.2% in assay [4]; -3.15% in assay [5].
For `CCOc1ccccc1N=Nc1c(C)[nH]n(-c2nc(-c3ccccc3)cs2)c1=O`, in that order: -16.1%, -20.4%, -4.82%, -0.405% and -3.32%.
On to `NC(=O)c1ccc(N(C(N)=O)c2c(F)cccc2F)nc1-c1ccc(F)cc1F`, for which the max response in assay [1] was -5.46% and 0.374%; in assay [2], -4.84% and -3.96%; in assay [3] it was -19.1% and -25.7%; in assay [4], 7.33%; in assay [5] it was 4.54%. Also, the compound was classed as inactive in assay [4] and in assay [5].
Consider `CCNC(=O)[C@H]1O[C@@H](n2cnc3c(N)nc(NCCc4ccc(CCC(=O)O)cc4)nc32)[C@H](O)[C@H]1O`, for which the max response is 4.93% in assay [1], -10.6% in assay [3] and -0.875% in assay [4]. Besides, the result in assay [2] and in assay [5] was inactive.
Take `CC[C@@H]([C@H](C)O)n1ncn(-c2ccc(N3CCN(c4ccc(OCC5CO[C@@](Cn6cncn6)(c6ccc(F)cc6F)C5)cc4)CC3)cc2)c1=O` (some centres undefined): the max response was -19.5% in assay [1], -20.3% in assay [3], -2.24% in assay [4] and -23.9% in assay [5]. Also, in assay [2], the Potency is 14.8 µM (active).
Regarding `COC(=O)[C@H](c1ccccc1Cl)N1CCc2sccc2C1`, the max response is -2.92% in assay [1], 3.92% in assay [2], -12% in assay [3] and -0.568% in assay [5]. For the same compound, the call in assay [4] was inactive.
With `C[C@H]1COC2=C1C(=O)C(=O)c1c2ccc2c1CCCC2(C)C`, the max response was -3.27% in assay [1], -0.441% in assay [2], 3.37% in assay [3] and -1.52% in assay [4]. Also, in assay [5], the compound was called inactive.
`N#Cc1ccc(Oc2ccc3c(c2)COB3O)cc1`: the compound was called inactive in assay [1]. For the same compound, the max response is -0.565% in assay [2]; -2.09% and 3.76% in assay [3]; -8.17% and -9.93% in assay [4]; -0.632% and -20.3% in assay [5].
For the compound `CC(C)CN(C[C@H](O)[C@H](Cc1ccccc1)NC(=O)O[C@H]1CCOC1)S(=O)(=O)c1ccc(N)cc1`, the max response in assay [1] is 0.909%; in assay [2], -14.4%; in assay [3] it was -15.1%; in assay [5], 1.75%. For the same compound, in assay [4], the outcome was inactive.
Regarding `COc1cc(Nc2nc3ccccc3nc2NS(=O)(=O)c2ccc(NC(=O)c3ccc(C)c(OC)c3)cc2)cc(OC)c1`, the max response was -27.1% and -5.83% in assay [1]; -23.6% and -15% in assay [3]; 6.27% in assay [4]; -5.22% in assay [5]. Also, the compound was called inactive in assay [2], in assay [4] and in assay [5].
Regarding `Cc1nc(NC(=O)N2CCC[C@@H]2C(N)=O)sc1-c1csc(C(C)(C)C)n1`, the Potency in assay [1] is 1.32 µM (active); in assay [2], 2.35 µM (active); in assay [3], 1.87 µM (active); in assay [4], 13.2 µM (active); in assay [5] it was 4.69 µM (active).
For the compound `N#CC1(c2cccc(C(=O)Nc3cc(Oc4ccc5nc(NC(=O)C6CC6)sc5n4)ccc3F)c2Cl)CC1`, the Potency in assay [1] was 5.17 µM (active); in assay [2] it was 13.2 µM (active) and 6.51 µM (active); in assay [3] it was 26.4 µM (active) and 20.6 µM (active); in assay [5], 3.32 µM (active) and 3.26 µM (active). For the same compound, in assay [4], the max response is -20.5% and -13.3%.
As to `C[C@H]1O[C@@H](n2cc(F)c(=O)[nH]c2=O)[C@H](O)[C@H]1O`, the results for the max response in assay [1], in assay [3] and in assay [4] were -14.8%, -27.2% and -15.3%, respectively. For the same compound, the Potency in assay [2] was 13.2 µM (active).
Consider `Cc1cccc2c1CC[C@H](CN1CCC(c3c(Cl)cccc3Cl)CC1)C[C@@H]2O`, for which the max response was -6.89% and 0.148% in assay [1]; 1.39% in assay [3]; -8.1% in assay [4]; -20.2% in assay [5]. The Potency in assay [2] was 14.6 µM (active).
In the case of `Cc1cc2c(cc1C1(c3ccc(C(=O)O)cn3)CC1)C(C)(C)CCC2(C)C`, the compound was called inactive in assay [1], in assay [4] and in assay [5]. Further, the values for the max response in assay [2], in assay [3] and in assay [4] were -8.08%, -17.6% and 4.32%, respectively.
For the compound `COc1cc(C=CC(=O)O)ccc1O`, the max response was 1.23% in assay [1], -0.866% in assay [2], -11.1% in assay [3] and 4.21% in assay [4]. For the same compound, the outcome in assay [5] was inactive.

The values are drawn from PubChem BioAssay (NCATS).
